PubChem BioAssay (NCATS)
Values joined by “and” are separate entries in the source; they are usually repeats but may differ in a detail not shown here. Equal entries are not always repeated. Results filed as inconclusive are left out. Entries that show only a call come without a potency. Active and inactive are the calls of the source. The call rests on the fitted dose curve; in most records, active means well fitted inhibition curve with a large enough effect; inconclusive means small, poorly fitted or top-dose-only effect; inactive means flat fitted curve, though single readings scatter.

Assay: P-glycoprotein substrates identified in KB-8-5-11 adenocarcinoma cell line, qHTS therapeutic library screen (AID 1346987); further: nearly all actives have a fitted effect of over 65% in size
Conditions: KB-8-5-11 (P-gp overexpressing) viability, CellTiter-Glo, 72 h; series mostly up to 44.5 µM
Description: The ATP-binding cassette transporters P-glycoprotein (P-gp) is known to limit brain penetration of many chemotherapy drugs. […] As such, we developed a high-throughput screen (HTS) to identify substrates of P-gp from a series of chemical libraries including the National Center for Advancing Translational Sciences Pharmaceutical Collection NPC, 2,816 compounds), testing a total of 10,804 compounds, most of which have known mechanisms of action. We used the CellTiter-Glo viability assay to test library compounds against the parental KB-3-1 human cervical adenocarcinoma cell line and the colchicine-selected sub-line KB-8-5-11 that over-expresses P-gp. KB-8-5-11 cells were also tested in the presence of a P-gp inhibitor (tariquidar) to assess reversability of transporter-mediated resistance. Of the tested compounds, a total of 90 P-gp substrates were identified including 55 newly identified P-gp substrates. Substrates were confirmed using an orthogonal killing assay against HEK-293 cells transfected with P-gp. As exemplars, we confirmed that […] (cyclin-dependent kinase inhibitor); AT9283, (Janus kinase 2/3 inhibitor); ispinesib (kinesin spindle protein inhibitor); gedatolisib (PKI-587, phosphoinositide 3-kinase/mammalian target of rampamycin inhibitor); GSK-690693 (AKT inhibitor); and KW-2478 (heat shock protein 90 inhibitor) were substrates , and direct ATPase stimulation was assessed. ABCG2 was also found to confer high levels of resistance to AT9283, GSK-690693 and gedatolisib, while ispinesib, AT7519 and KW-2478 were weaker substrates.
The HeLa derivative cell line, KB-3-1, and its colchicine-selected, P-gp-overexpressing subline, KB-8-5-11 were maintained in DMEM with 10% FCS and Pen/Strep with glutamine at 37 degree C in 5% CO2. For KB-8-5-11 cells, colchicine was added to the medium at a concentration of 100 ng/mL. HEK-293 cells transfected with empty vector (pcDNA) or vector containing human ABCB1 (MDR-19) or ABCG2 (R-5) have been described previously (Robey, Lin, Qiu, Chan & Bates, 2011) and were maintained in EMEM supplemented with 10% FCS, Pen/Strep and glutamine with 2 mg/ml G418 to select for the expression of the transporter. Cultures were confirmed to be free of mycoplasma infection using the MycoAlert Mycoplasma Detection Kit (Lonza, Walkersville, MD). For the screen, assay medium was identical to culture medium except for KB-8-5-11 where colchicine was excluded from the medium.
All cell lines were plated into 1536-well plates at 500 cells/well in 5 uL media. Compounds were then pinned in dose-response using a 1536-head pin tool (Kalypsis, San Diego, CA) and plates were incubated at 37 degree C in 5% CO2 for an additional 72 h. CellTiter-Glo reagent (Promega) was dispensed into the wells, incubated for 5 min and luminescence was read on a ViewLux instrument (Perkin-Elmer). Cytotoxic compounds were defined as those that yielded a curve class of -1.1, -1.2, -2.1, -2.2, -2.3, or -2.4, a maximum response of >50% and an AC50 of < 10 uM. Cherry-picked hits from screening analysis were tested with both the KB pair of cell lines, and the pcDNA (empty vector control) and MDR-19 (P-gp overexpressing) pair were tested, in the absence and presence of tariquidar.
Potency means the concentration at half of the fitted maximal effect.

Q: With `Cn1c(=O)c2c(ncn2CC2OCCO2)n(C)c1=O` as the compound, how does the Potency read?
A: inactive

Q: Which Potency does the source give for `CC1=C(CC(=O)O)c2cc(F)ccc2/C1=C\c1ccc(S(C)=O)cc1` (stereo not given) here?
A: inactive

Q: With `OCc1cc(C(O)CNCCCCCCOCCCCc2ccccc2)ccc1O` (stereo not given) as the compound, how does the Potency read?
A: inactive

Q: For `NC(=O)NC(=O)Cc1ccccc1`, which Potency is on record?
A: inactive

Q: With `C[C@]12CC[C@@H]3c4ccc(O)cc4CC[C@H]3[C@@H]1CC[C@@H]2OC(=O)CCC1CCCC1` as the compound, how does the Potency read?
A: 6.51 µM (active) and 8.2 µM (active)

Q: For `C[C@H](N)[C@H](O)c1cccc(O)c1`, which Potency is on record?
A: inactive

Q: For `O=C(O)Cc1sc(-c2ccccc2)nc1-c1ccc(Cl)cc1`, which Potency is on record?
A: inactive

Q: For `O=c1cc(CO)occ1O`, which Potency is on record?
A: inactive

Q: Which Potency does the source give for `CN1CCC[C@@H]1Cc1c[nH]c2ccc(CCS(=O)(=O)c3ccccc3)cc12` here?
A: inactive

Q: For `CNC(=O)Oc1ccc2c(c1)[C@]1(C)CCN(C)[C@@H]1N2C`, which Potency is on record?
A: inactive

Q: Which Potency does the source give for `Cc1cc2nc3c(=O)[nH]c(=O)nc-3n(C[C@H](O)[C@H](O)[C@H](O)CO)c2cc1C` here?
A: inactive

Q: For `CN1CCOC(c2ccccc2)c2ccccc2C1` (stereo not given), which Potency is on record?
A: inactive

Q: With `OCC(O)CN1CCN(c2ccccc2)CC1` (stereo not given) as the compound, how does the Potency read?
A: inactive

Q: Which Potency does the source give for `NCCNCCNCCN` here?
A: inactive

Q: Which Potency does the source give for `CC(C)(C(=O)O)c1ccc(C(O)CCCN2CCC(C(O)(c3ccccc3)c3ccccc3)CC2)cc1` (stereo not given) here?
A: inactive

Q: For `CC[C@@]1(c2ccccc2)NC(=O)N(C)C1=O`, which Potency is on record?
A: inactive

Q: For `O=C1O[C@H](CO)[C@@H](O)[C@H](O)[C@H]1O`, which Potency is on record?
A: inactive

Q: Which Potency does the source give for `O=c1cc[nH]c(=O)[nH]1` here?
A: inactive

Q: With `CC(COc1ccccc1)NC(C)C(O)c1ccc(O)cc1` (stereo not given) as the compound, how does the Potency read?
A: inactive

Q: With `CCCOC(=O)c1ccccc1` as the compound, how does the Potency read?
A: inactive

Q: For `CCC(=O)Nc1ccc(O)cc1`, which Potency is on record?
A: inactive

Q: For `O=C(O)c1ccccn1`, which Potency is on record?
A: inactive

Q: With `CC[N+](CC)(CC)CCOc1ccc(/C=C/c2ccccc2)cc1` as the compound, how does the Potency read?
A: inactive

Q: For `CN1[C@@H]2CC[C@H]1CC(OC(=O)C(O)c1ccccc1)C2` (stereo not given in full), which Potency is on record?
A: inactive

Q: For `CC(O)COc1ccccc1` (stereo not given), which Potency is on record?
A: inactive

Q: For `CCCCCCCCCCCCCCCC(=O)NCCO`, which Potency is on record?
A: inactive

Q: For `O=C1N=C(O)CN1/N=C/c1ccc(-c2ccc([N+](=O)[O-])cc2)o1`, which Potency is on record?
A: inactive

Q: Which Potency does the source give for `Oc1cn2c(n1)Nc1ccc(Cl)c(Cl)c1C2` here?
A: 18.4 nM (active) and 20.6 nM (active)

Q: Which Potency does the source give for `CO/N=C(\C(=O)N[C@@H]1C(=O)N2C(C(=O)O)=C(CSc3nc(=O)c(O)nn3C)CS[C@H]12)c1csc(N)n1` here?
A: inactive

Q: With `COc1ccc(Cl)cc1C(=O)NCCc1ccc(S(=O)(=O)NC(=O)NC2CCCCC2)cc1` as the compound, how does the Potency read?
A: inactive

Q: Which Potency does the source give for `CC1=C(C/C=C(\C)CCC[C@H](C)CCC[C@H](C)CCCC(C)C)C(=O)c2ccccc2C1=O` here?
A: inactive

Q: With `CC(=O)Nc1ccc(/C=N/NC(N)=S)cc1` as the compound, how does the Potency read?
A: inactive

Q: Which Potency does the source give for `NC(N)=NCCC[C@H](N)C(=O)O` here?
A: inactive

Q: With `NC(CSCC(=O)O)C(=O)O` (stereo not given) as the compound, how does the Potency read?
A: inactive

Q: With `CC/C=C(\C(=O)N[C@@H]1C(=O)N2C(C(=O)OCOC(=O)C(C)(C)C)=C(COC(N)=O)CS[C@H]12)c1csc(N)n1` as the compound, how does the Potency read?
A: inactive

Q: With `CCOC(CN1CCN(CC(C)C(=O)c2ccccc2)CC1)c1ccccc1` (stereo not given) as the compound, how does the Potency read?
A: inactive

Q: With `CC(=O)c1ccc2c(c1)N(CCCN(C)C)c1ccccc1S2` as the compound, how does the Potency read?
A: inactive

Q: For `NC1[C@H]2CN(c3nc4c(cc3F)c(=O)c(C(=O)O)cn4-c3ccc(F)cc3F)C[C@@H]12` (stereo not given in full), which Potency is on record?
A: inactive

Q: With `O=C(O)c1ccccc1-c1ccc(C(F)(F)F)cc1` as the compound, how does the Potency read?
A: inactive

Q: With `C[C@H]1O[C@H](O[C@H]2[C@H](O)[C@@H](O)[C@@H](O[C@H]3[C@H](O)[C@@H](O)[C@H](O)O[C@@H]3CO)O[C@@H]2CO)[C@H](O)[C@@H](O)[C@@H]1N[C@H]1C=C(CO)[C@@H](O)[C@H](O)[C@H]1O` as the compound, how does the Potency read?
A: inactive
